Screening data deposited in PubChem BioAssay by National Center for Advancing Translational Sciences (NCATS).
Most compounds without a hit are left out; they make up all but 2.4% or so of the library.
POLK inh – DNA polymerase kappa (human) inhibition | purified Pol kappa, fluorescent DNA synthesis assay, 10 min | Potency, µM (doses to about 107 µM), most hits filed as inhibitors | 400,000 compounds, 0.53% hits | Q9UBT6 | AID 588579
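50 nM final substrate added after 15 min RT preincubation of 10 nM Pol kappa with compound; fluorescence read at 0 and 10 min.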
Pol eta inh – blocks human DNA polymerase eta activity; 390,000 compounds, 1.2% hits; AID 588591; recombinant Pol eta, fluorescent DNA replication assay; Potency, µM (titrated, usually from 114 µM), actives largely listed as inhibitors; Q9Y253
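Pol eta at 10 nM preincubated with compounds 15 min at room temperature; reaction started with fluorescent substrate (50 nM final) and read kinetically at 0 and 10 min.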
Pol beta inh – blocks human DNA polymerase beta activity; P06746; Pol beta primer extension/strand displacement, fluorescence kinetic; Potency, µM (titrated, usually from 114 µM), most hits filed as inhibitors; 340,000 compounds, 1.3% hits
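Homogeneous kinetic assay of primer extension and strand displacement by 10 nM Pol beta, preincubated 15 min at room temperature with compound before 50 nM substrate (final) was added. Read at 0 and 10 min; four-parameter Hill fit.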
TDP1 block – blocks human tyrosyl-DNA phosphodiesterase 1; Potency, µM (top dose mostly 130 µM), actives largely listed as inhibitors; AID 485290; recombinant TDP1, AlphaScreen DNA substrate cleavage; 350,000 compounds, 0.28% hits; Q9NUW8; note: nearly all actives have a fitted effect of over 40% in size
Target sequence (Q9NUW8 whole entry, looked up): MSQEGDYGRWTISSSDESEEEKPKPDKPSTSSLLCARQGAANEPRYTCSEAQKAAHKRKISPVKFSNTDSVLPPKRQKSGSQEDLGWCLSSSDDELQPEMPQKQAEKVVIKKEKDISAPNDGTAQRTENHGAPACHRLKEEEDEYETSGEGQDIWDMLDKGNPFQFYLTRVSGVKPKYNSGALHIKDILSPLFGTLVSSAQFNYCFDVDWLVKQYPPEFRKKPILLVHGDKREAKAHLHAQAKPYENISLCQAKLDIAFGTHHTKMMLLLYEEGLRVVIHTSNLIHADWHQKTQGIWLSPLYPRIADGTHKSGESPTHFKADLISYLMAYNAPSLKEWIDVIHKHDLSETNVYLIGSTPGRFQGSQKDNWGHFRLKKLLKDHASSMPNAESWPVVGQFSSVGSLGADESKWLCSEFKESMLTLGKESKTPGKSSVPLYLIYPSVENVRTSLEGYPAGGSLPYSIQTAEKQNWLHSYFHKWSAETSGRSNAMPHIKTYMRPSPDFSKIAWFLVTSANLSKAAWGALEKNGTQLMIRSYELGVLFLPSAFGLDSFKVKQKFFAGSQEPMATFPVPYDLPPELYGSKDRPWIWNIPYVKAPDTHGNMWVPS
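Tdp1 1 nM final; 15 min RT w/ cpd; substrate 15 nM, 5 min; beads 10 ug/ml, 10 min; AlphaScreen read. Neg ctrl: no enzyme.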
Pol iota inh – blocks human DNA polymerase iota activity. Potency, µM (highest dose often 115 µM), hits mostly inhibitors. Q9UNA4. Pol iota fluorescent replication assay, 10 min. 390,000 compounds, 1% hits
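Fluorescent replication assay read twice, at 0 min and 10 min after adding 50 nM (final) substrate. Enzyme (10 nM) and compounds were first incubated 15 min at room temperature; enzyme-free buffer wells were negative controls.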
Hits are given with their value; – = inactive; ? = inconclusive; · = no result shown; ! = a repeat was not active; [ ] = remark or other dose. Calls come from the whole dose curve; as a rule, active = well fitted curve in the direction sought with a large enough effect; inconclusive = small, poorly fitted or top-dose-only effect, or another doubt; inactive = no such curve, though single readings can be large; an effect the other way counts as inactive or inconclusive.

SMILES	POLK inh	Pol eta inh	Pol beta inh	TDP1 block	Pol iota inh
CC(C)(C)n1ncc2c(=O)n(Cc3cccc(-c4cccs4)c3)cnc21	–	·	·	·	–
Cc1cccc(C)c1NC(=O)CSc1nnc(-c2ccco2)c(-c2ccco2)n1	28.2µM	3.55µM	3.16µM	·	?
CCOc1ccc(NC(=O)c2cnn(-c3ccc(C)c(C)c3)c2C2CCN(C(=O)OC(C)(C)C)CC2)cc1	–	–	–	–	–
CC(=O)N(CCC(Cc1ccccc1)c1ccco1)Cc1ccco1 (centres undefined)	?	50µM	?	–	?
O=C(COc1ccccc1Cl)NCc1ccco1	–	–	–	–	–
Cc1ccc(S(=O)(=O)N2CCCC2)s1	–	–	–	–	–
CCCCCCCCCCC/C=C\C(C)(C)/C=C\CCCC(=O)O	27µM!	28µM	32µM	–	28µM
Cc1cc(C)cc(NC(=O)Cn2c(-c3cncs3)nc3ccccc32)c1	–	·	?	–	89µM
C=CC[C@H](c1ccc(F)cc1)N(CC(C)C)S(=O)(=O)C=C	–	·	·	·	–
Cc1ccccc1CNC(=O)C(=O)NCCC1CCCCN1S(=O)(=O)c1cccs1 (centres undefined)	–	–	·	·	–
Cc1ccccc1NC(=O)c1c(NC(=O)C(F)(F)F)sc2c1CCCCC2	–	–	?	–[12.3 µM]	–
COc1ccc(C(=O)n2nc(-c3ccco3)nc2N)cc1	–	–	25µM	–	–
CCOC(=O)C1=C(COC(=O)COc2ccccc2OCC)NC(=O)NC1C (centres undefined)	–	–	·	–	–
Cc1cc(-c2nnc(SCC(=O)Nc3ccc(C)c(C)c3)n2N)n[nH]1	–	–	2µM	–	–
O=C(O[C@H]1[C@H](Cc2ccccc2)NS(=O)(=O)[C@H]2C[C@@H]3C=C[C@]12O3)c1ccccc1Br	–	·	·	·	–
CC(=O)N(/N=C1\Sc2ccccc2C1=O)c1ccccc1C	–	20µM	–	–	–
CC1(C)O[C@@H]2C[C@H]3[C@@H]4CCC5=CC(=O)C=C[C@]5(C)[C@H]4C(O)C[C@]3(C)[C@]2(C(=O)CO)O1 (some centres undefined)	–[19.4 µM]	·	·	·	·
Cc1ccc(C)c(N2CCN(C(c3ccc(F)cc3)c3nnc(-c4ccccc4)o3)CC2)c1 (centres undefined)	?	–	–	–	89µM
Nc1cc(C(=O)O)ccc1Sc1ccccc1C(=O)O	–	–	–	44.7µM	–
N#CCCn1c(=O)c(CCc2ccccc2)nc2cnc(Oc3cccc(Cl)c3)nc21	–	·	·	·	·
CN(C)/C=C1/Sc2ccccc2C1=O	–	–	–	–	–
C=CCn1c(SCc2cc(=O)n3ccsc3n2)nc2sc(C)c(C)c2c1=O	–	?	50.1µM	–	31.6µM
Cc1cccc2nc(Cn3c(=O)n(-c4ccc(Cl)cc4)c(=O)c4c5c(sc43)CCC5)cc(=O)n12	–	–	–	–	–
Cc1cc(C)c(C#N)c(SCC(=O)c2cccs2)n1	–	–	–	50µM	–
C(=NN=C(NN=Cc1cccs1)NN=Cc1cccs1)c1cccs1	–	–	·	·	79µM
SMILES	POLK inh	Pol eta inh	Pol beta inh	TDP1 block	Pol iota inh
CN(C)c1ccc2ccc3cccc4ccc1c2c34	–	·	·	·	?
COc1cc(C2C(=O)N(C3CCCCCC3)CC(=O)N2Cc2ccccc2)ccc1OC(C)C (centres undefined)	–	–	–	–	–
COc1ccc(C)cc1NC(=O)C(OC(=O)CNC(=O)c1ccccc1)c1ccccc1 (centres undefined)	·	·	·	126µM	·
CCc1cccc(NC(=O)CN2C(=O)CCc3cc(S(=O)(=O)N4CCOCC4)ccc32)c1	–	–	–	–	–
Cc1cccc(NS(=O)(=O)c2ccc3c(c2)OCC(C(=O)N2CCCC2)O3)c1C (centres undefined)	–	–	–	–	–
O=C(CN1C(=O)S/C(=C\c2ccc(Cl)cc2)C1=O)NNC(=O)c1ccccc1O	–	?	50µM	–	?
COc1cccc(S(=O)(=O)N2CCN(S(=O)(=O)c3ccc4c(c3)OCCO4)CC2)c1	·	·	·	–	·
Cc1cc(NC(=O)C(C)SCC(=O)Nc2nnc(CC(C)C)s2)no1 (centres undefined)	–	–	·	–	–
CC(C)OC(=O)c1cn(-c2ccccc2)nc1-c1ccco1	?	?	40µM	–	?
CCc1ccc(C(=O)c2cn(CC(=O)Nc3ccc(OC)c(Cl)c3)c3nc(C)ccc3c2=O)cc1	–	–	–	–	?
COC(=O)/C=C1\SC(=Nc2ccccc2)NC1=O	–	–	–	–	–
Nn1cnnc1N/N=C/c1ccc(Cl)cc1Cl	–	–	–	·	11µM
O=C(NC1CCCCC1)N1CCCc2ccccc21	–	–	–	–	–
S=c1nc(C2CC2)[nH]c2ccccc12	–	25.1µM	?	–	?
CN(C)CC(C(=O)c1ccccc1)c1ccccc1 (centres undefined)	–	–	–	–	31.6µM
CC(=O)Nc1cc(NC(C)=O)cc(C(=O)NCC2(N3CCOCC3)CCCCC2)c1	–	?	·	22.4µM	–
COc1ccc(NC(=O)c2cc3c(COC(C)=O)cnc(C)c3oc2=Nc2cccc(C(=O)O)c2)c(OC)c1	–	3.16µM	–	·	–
COc1ccc2c3c(c(=O)oc2c1)C1O[C@](CCCCN2C(=O)c4ccccc4C2=O)(Cc2cc(OC)c(OC)cc21)O3	·	·	–[22.9 µM]	·	·
CCc1nnc(SCC(=O)Nc2cc(Cl)c(OC)cc2OC)c2cc3oc(C)cc3n12	–	–	–	–	–
COCCN(CCOC)Cc1c(O)ccc2c1O/C(=C\c1ccco1)C2=O	?	?	10µM	·	?
Cc1ccccc1N=Nc1ccc(O)c2ncccc12	–	–	–	–	–
Cc1ccc(C(=O)OCC(=O)Nc2c(Cl)cc(S(N)(=O)=O)cc2Cl)o1	?	–	?	–	70.8µM
CCC(C(=O)O)C1OC(C(C)C(O)C(C)C(=O)C(CC)C2OC3(C=CC(O)C4(CCC(C)(C5CCC(O)(CC)C(C)O5)O4)O3)C(C)CC2C)C(C)CC1C (centres undefined)	–[19.4 µM]	·	·	·	·
CSc1nnc(-c2ccccc2)c(-c2ccccc2)n1	–	–	–	–	–
CCCCN(C(=O)Cn1ncc(Cl)c(Cl)c1=O)c1c(N)n(CC(C)C)c(=O)[nH]c1=O	70.8µM	28.2µM	22.4µM	–	15.8µM
SMILES	POLK inh	Pol eta inh	Pol beta inh	TDP1 block	Pol iota inh
CC(=O)c1cccc(NC(=O)CSc2ccc(-c3sc(C)nc3C)nn2)c1	–	–	79.4µM	–	–
COc1ccc(/C=N\NC(=O)c2cc(O)c(O)c(O)c2)cc1COc1ccc(C(=O)OCC(C)C)cc1	–	?	1.41µM	·	–
c1ccc(Oc2nc(N3CCOCC3)nc(N3CCOCC3)n2)cc1	–	–	89.1µM	–	–
CCOc1cc(/C=N/Nc2nc3ccccc3[nH]2)cc(Br)c1OCC(=O)N(C)C	–	–	?	–	–
CCc1ccc(NC(=O)CSc2nc3ncccc3[nH]2)cc1	–	–	–	–	–
CN(Cc1ccsc1)C(=O)Cn1cc(Br)ccc1=O	–	–	–	–	22µM
COc1ccc(C(=O)Nc2ccnn2C2CCN(Cc3ccc4nonc4c3)CC2)cc1	–	–	?	22.4µM	?
COc1cccc(O)c1O	3.16µM	·	·	–	·
